Bioassay records as filed in PubChem BioAssay.
The list is not random: actives were taken first. Their share in the collection is about 6.6%.
MPTP inh: permeability transition pore inhibition | isolated mouse mitochondria, Ca2+ swelling absorbance, 30 min | inhibition, % at 10 µM | hit rate 1.4% among 360,000;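 active = inhibition of 50% or more, scaled per plate between neutral and stimulator controls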
CSC inhib: blocks cancer stem cells; AID 2717; inhibition, % at 7.5 µM; cancer stem cell-like cells viability, luminescence; hit rate 1.1% among 300,000; in the data active = inhibition above about 75%; tested in HMLE shEcad cells
Mdm2 MdmX PPI: inhibitors of human Mdm2/MdmX interaction; O15151+Q00987; hit rate 3% among 330,000; SaOS-2 split-luciferase Mdm2/MdmX complementation, luminescence; inhibition, % at 8 µM;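 active = inhibition of at least 50% at 8 µM in the primary screen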
Gli-Sufu antag: antagonists of Gli-Sufu signaling; inhibition, % at 5 µM; hit rate 0.74% among 340,000; Sufu-KO-LIGHT fibroblasts, Gli luciferase reporter luminescence;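 active = inhibition above about 55%, limit read from the data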
Beta apoptosis: beta cell apoptosis inhibition; INS-1E cytokine-induced death, ATP luminescence, 48 h; percent of positive-control rescue, neutral wells zero; protection from apoptosis, % (concentration not given with the values); hit rate 0.8% among 300,000; AID 435005;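 active = Every replicate reaches about 75%, or at least half do and their mean reaches it too, limit read from the data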;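 also: higher means more ATP so stronger rescue from cytokine killing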
NR3A LBD binder: modulators (binders) of human NR3A ligand-binding domain | NR3A LBD differential scanning fluorimetry, Tm shift; 0% = protein alone, 100% = glycine-bound protein | hit rate 2.5% among 340,000 | Tm shift relative to glycine control, % at 25 µM;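 active = melting temperature shift of at least 10% of the positive control shift, at one fixed dose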
Mdm2-MdmX conf: human Mdm2/MdmX binding inhibition, confirmed; luminescent assay; hit rate 55% among 10,000; AID 489028; inhibition, % at 8 µM; shares compounds with Mdm2 MdmX PPI; in the data active = inhibition above about 40%
FLuc counter: counter-screen for Mdm2/MdmX inhibitors: full-length luciferase | shares compounds with Mdm2 MdmX PPI | SaOS-2 full-length luciferase counterscreen, luminescence | inhibition, % at 8 µM | hit rate 77% among 6,200;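 active = mean inhibition at 8 µM reaching about 37%, which flags the compound as non-specific, limit read from the data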;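 also: p53-null SaOS-2 cells with luciferase driven by a doxycycline-inducible promoter; compound on cells about two nights before reading with doxycycline added after day one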
Hits are given with their value; - = inactive; . = no result given.

SMILES	MPTP inh	CSC inhib	Mdm2 MdmX PPI	Gli-Sufu antag	Beta apoptosis	NR3A LBD binder	Mdm2-MdmX conf	others
NC(=O)c1cc(S(=O)(=O)Nc2ccc(OC(F)(F)F)cc2)cs1	-	-	-	-	-	-	.
Cc1c(C(=O)NNC(=O)c2csc(N3CCOCC3)n2)oc2ccc(Br)cc12	-	.	.	.	.	.	.
N#CC(c1ccc(Cl)nn1)c1ccc(Cl)cc1Cl (stereo unspecified)	-	-	55.8	-	-	-	-
O=C(COc1ccccc1F)NNC(=O)c1cccc(-n2cccc2)c1	-	-	-	-	-	-	.
COc1ccc(NC(=O)c2cc(=O)c3ccccc3o2)cc1Cl	-	-	52	-	-	-	47	FLuc counter=95
O=C(Nc1cccc(S(=O)(=O)N2CCOCC2)c1)c1c2c(nc3ccccc13)CCC2	-	-	-	-	-	-	.
CN1CCN(Cc2cc(COCc3ccccc3)c3cccnc3c2O)CC1	-	-	60	-	-	-	75	FLuc counter=-
Cn1c(=O)[nH]c(=O)c2c1nc(N/N=C/c1ccncc1)n2Cc1ccc(Cl)cc1	-	-	66.7	-	-	-	-
CCOc1ccc(-c2cc(C(=O)Nc3ccc4c(c3)OCCO4)c3ccccc3n2)cc1	-	-	50.5	-	-	-	40.4	FLuc counter=97.4
CCN1CCN(c2ccc(N3CCN(S(=O)(=O)c4ccc(C)c([N+](=O)[O-])c4)CC3)nn2)CC1	-	-	-	-	.	-	.
CC(C)(C)OC(=O)CNC(=O)c1[nH]cnc1C(=O)N[C@@H](Cc1ccccc1)C(=O)OC(C)(C)C	-	-	-	-	-	-	.
CN(C)CCCN(C(=O)c1sc2ccccc2c1Cl)c1nc2ccc(F)cc2s1	-	-	-	-	-	-	.
COc1cc(OC)c(C(=O)/C=C/c2ccc(OCc3ccccc3)c(OC)c2)c(OC)c1	-	.	60.4	-	.	-	-
O=C(CCS(=O)(=O)c1ccc(Cl)cc1)Nc1nc(-c2ccncc2)cs1	-	-	97	-	-	-	56	FLuc counter=-
COc1ccc(NC(=O)Cn2nnc(-c3ccccc3NC(=O)c3ccco3)n2)cc1	-	-	55	-	-	-	56	FLuc counter=-
CC(=O)N(C)c1ccc(OCC(O)Cn2c3ccc(Cl)cc3c3cc(Cl)ccc32)cc1 (stereo unspecified)	-	105	82	-	-	-	45	FLuc counter=54
COCCCNC(=O)Cn1ccc(N)nc1=O	-	-	-	-	-	-	.
COc1ccc(NC(=O)c2cc(=O)[nH]c3ccccc23)cc1	-	-	-	-	-	-	.
Cc1cc(Br)c(OCc2ccc(C(=O)N/N=C/c3ccc[nH]3)cc2)c(Br)c1	-	98	98	83	117	-	94	FLuc counter=-
Cc1cc2c(cc1C)-c1nnc(-c3ccc4ccccc4n3)n1C(C)(C)C2	.	-	69.8	.	-	.	-
Cc1ccc(S(=O)(=O)N2CCCCC2CCNC(=O)C(=O)Nc2ccccc2F)cc1 (stereo unspecified)	-	-	52	-	-	-	75	FLuc counter=54
CC1CCN(S(=O)(=O)c2ccc(NC(=O)CCN3C(=O)C4CC=CCC4C3=O)cc2)CC1 (stereo unspecified)	-	.	-	-	.	-	.
COc1ccc(C=CC(=O)c2ccc(OC)c(OC)c2O)cc1OC	-	.	.	-	.	-	.
Cc1ccc(S(=O)(=O)N2CCOCC2)cc1C(=O)NCCc1ccc(Cl)cc1	-	.	-	-	-	-	.
C[C@@H]1CN([C@@H](C)CO)C(=O)Cc2cc(NC(=O)Nc3cccc4ccccc34)ccc2O[C@@H]1CN(C)Cc1ccc(C(F)(F)F)cc1	-	-	65	-	-	13	-
SMILES	MPTP inh	CSC inhib	Mdm2 MdmX PPI	Gli-Sufu antag	Beta apoptosis	NR3A LBD binder	Mdm2-MdmX conf	others
Cc1cccc(-c2noc(CCC(=O)Nc3ccccc3)n2)c1	-	-	-	-	-	-	.
COc1cc(NC(=O)CSc2nc(C3CC3)nc3ccccc23)cc(OC)c1	-	-	54	-	-	-	-
O=C(CN1C(=O)c2ccccc2S1(=O)=O)Nc1cccnc1	-	-	-	-	-	-	.
COC(=O)c1sccc1NC(=O)Nc1ccc(C)c(C)c1	-	-	-	-	-	-	.
COc1ccc(NC(=S)Nc2ccc(OC(F)F)cc2)cn1	-	-	-	-	-	-	.
COCCOC(=O)c1[nH]c2c(c1C)C(=O)CC(c1ccc(F)cc1)C2 (stereo unspecified)	-	-	-	-	-	-	.
COc1cc(CNc2nc3c(C)cc(C)cc3s2)ccc1O	-	-	-	-	-	-	.
O=NN(CCCl)C(=O)NCC1=C[N+](=O)CC=C1	-	.	.	.	.	.	.
Cc1nn(-c2ccccc2)c2nc(N)c(C#N)c(-c3ccc(O)c(O)c3)c12	-	-	55	-	-	-	-
CC1CCc2nc(NC(=O)c3ccc(S(=O)(=O)N4CCCc5ccccc54)cc3)sc2C1 (stereo unspecified)	-	-	58	-	-	-	-
COc1ccc(C(=O)Oc2c(CN3CCOCC3)cc(Cl)c3cccnc23)cc1OC	.	-	60	-	-	-	-
CNC(=S)N/N=C/c1ccc(-c2cccc(C(=O)O)c2)o1	-	-	-	-	-	-	.
O=C(CCCN1C(=O)/C(=C/c2cccs2)SC1=S)Nc1ccccc1O	-	.	54	-	-	10	-	FLuc counter=87
CCC1(c2ccccc2)NC(=O)N(CC(=O)Nc2cc(S(=O)(=O)N3CCCCCC3)ccc2OC)C1=O (stereo unspecified)	-	-	51	-	-	-	43	FLuc counter=78
NS(=O)(=O)c1ccc(N2N=C(c3ccccc3)CC2c2ccccc2Br)cc1 (stereo unspecified)	-	.	52	-	.	-	-
CC(=O)NC(c1cc(F)c2cccnc2c1O)C1CC1 (stereo unspecified)	-	-	-	-	-	-	.
CCOC(=O)N(C)c1c(CC)nc2c(OCc3cccc(Cl)c3)cccn12	-	.	.	.	.	.	.
Cc1ccccc1NC(=O)CNC(=O)N1CC(=O)Nc2ccccc21	-	.	.	.	.	.	.
CC1CCc2c(sc(NC(=O)c3nc4ncccn4n3)c2C#N)C1 (stereo unspecified)	-	-	-	-	-	-	.
Cn1c(CCN2CCCC2)nc2cc(NS(=O)(=O)c3ccc(Cl)cc3)ccc21	-	-	68.8	-	-	-	-
CCOc1ccc(NC(=O)c2ccccc2O)cc1	-	-	-	-	-	-	.
COc1ccc(C#CC2=CC(=O)CC(C)(C)C2)cc1	-	.	.	.	.	.	.
Cc1ccc(/C=C2\SC(=S)N(CCC(=O)N3CCOCC3)C2=O)cc1	-	-	57	-	-	-	-
Cc1ccc(-c2ccc(CN3C(C)C(=O)N(Cc4cn(Cc5ccco5)nn4)CCS3(=O)=O)cc2)c(C)c1 (stereo unspecified)	-	.	.	.	.	.	.
CN1CCN(C2=CC(=O)OC23CCCCC3)CC1	-	-	-	-	-	-	.
CCc1nnc(NC(=O)c2ccc(-c3ccc(Cl)cc3)o2)s1	-	-	65.1	-	-	14.6	-
